Results as given in PubChem BioAssay (NCI).
The panel holds about 83,000 compounds, 20% with a hit somewhere; the sample as a whole holds those more often.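 Activity criterion: percent growth below 10, measured after cells in 96-well plates were exposed to a single compound concentration for 48 hours.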 Unmarked numbers belong to inactive results. Active and inactive are the calls of the source.

How the values were obtained:
Assay in all cases: NCI-60 one-dose screen, 48 h (100 = growth as untreated, 0 = no growth, -100 = all killed)
Settings in all cases: 10 µM unless noted
DU-145 prostate = test system: DU-145 prostate
K-562 leukemia = test system: K-562 leukemia
MALME-3M melanoma = test system: MALME-3M melanoma
MDA-MB-231 breast = test system: MDA-MB-231 breast
RXF 393 renal = test system: RXF 393 renal
SF-268 CNS = test system: SF-268 CNS
SF-295 CNS = test system: SF-295 CNS
SF-539 CNS = test system: SF-539 CNS
UACC-257 melanoma = test system: UACC-257 melanoma
M14 melanoma = test system: M14 melanoma

| Structure (SMILES) | growth (DU-145 prostate) | growth (K-562 leukemia) | growth (MALME-3M melanoma) | growth (MDA-MB-231 breast) | growth (RXF 393 renal) | growth (SF-268 CNS) | growth (SF-295 CNS) | growth (SF-539 CNS) | growth (UACC-257 melanoma) | growth (M14 melanoma) |
| --- | --- | --- | --- | --- | --- | --- | --- | --- | --- | --- |
| Cc1ccc2c(n1)C(=O)C(Cl)=C(Nc1ccc(C(C)C)cc1)C2=O | 16.2% | 0.714% (active) | -33.9% (active) | -41% (active) | -93.6% (active) | 77.1% | 82.8% | 96.2% | -70.3% (active) | 25.6% |
| CC1=C(C)C(=O)C(Nc2cccc(C(F)(F)F)c2)=C(Br)C1=O | 105% | -17.9% (active) | 101% | 69.2% | 105% | 97.7% | 106% | 96% | 88.1% | 99% |
| COCCOc1ccc2ncc(C#Cc3cncc(C(=O)Nc4ccc(CN5CCN(C)CC5)c(C(F)(F)F)c4)c3)n2n1 | 7.72% (active) | -18% (active) | -72.3% (active) | -28.5% (active) | -91.2% (active) | -19.6% (active) | 31% | 8.57% (active) | 28.1% | -90.5% (active) |
| Oc1ccc(-c2nc3ccc(/C(=N\N=C\c4ccc(Cl)cc4)c4ccccc4)cc3[nH]2)cc1 | 88.3% | 70.8% | 101% | 91.1% | 93.5% | 90.9% | 82.6% | 87% | 92% | 63.5% |
| Cc1nc(/N=C(N)/N=C(\N)c2cccc(Br)c2)sc1C | 57.9% | 15.9% | 62% | 76.5% | 56.9% | 80% | 8.89% (active) | 37.8% | 88.3% | 47.1% |
| CC(=O)Nc1nc(C)c(-c2csc(Nc3ccccc3)n2)s1 | 30% | 24.8% | 13% | 33% | 6.02% (active) | 46.7% | 11.9% | 15.9% | 50.7% | 35.3% |
| O=C(COc1ccc(/C=C2\C(=O)Nc3cc(Cl)ccc32)cc1)Nc1ccc(Cl)cc1 | 85.9% | 32.8% | 98.7% | 82.8% | 76.4% | 72.6% | 66% | 66.8% | 78.4% | 22.1% |
| CCS(=O)(=O)Nc1ccc(C(=O)CC2(O)C(=O)Nc3ccccc32)cc1 (stereo not given) | 109% | 93.5% | 90.1% | 99.6% | 115% | 97.3% | 102% | 96.1% | 103% | 105% |
| C#CCOc1ccc(-c2csc(NC(=O)C=C)n2)cc1NS(=O)(=O)c1cccc2c(N(C)C)cccc12 | 44.6% | 9.26% (active) | 62.5% | 31.7% | -6.3% (active) | 64.7% | 66.8% | 3.55% (active) | 68.6% | 31.9% |
| CN1CCN(c2ccc(Nc3nc(NCCCNS(=O)(=O)c4ccccc4)c4sccc4n3)cc2)CC1 | 56.4% | 16.7% | -42.8% (active) | 38.1% | -29.8% (active) | 64.2% | 38.4% | -71.4% (active) | -15.6% (active) | -9.06% (active) |
| O=C(CCCCCCNC(=O)c1csc(Br)n1)NO | 26.7% | 13.8% | 8.89% (active) | 50.2% | 3.36% (active) | 69.4% | 52% | 36.7% | 18.4% | 29.4% |
| CC(C)(C)Nc1nc2c(OCCc3ccccc3)cccn2c1-c1ccc([N+](=O)[O-])cc1 | 86.2% | 39.7% | 83.6% | 80.9% | 63.5% | 71.2% | 43.8% | 76.5% | 88.7% | 60.5% |
| COc1ccc(C2CC(c3cccc(OCCCCOc4cccc(C5=NOC(c6ccc(OC)cc6)C5)c4)c3)=NO2)cc1 (stereo not given) | 104% | 45.1% | 110% | 99.9% | 114% | 108% | 101% | 111% | 96.9% | 90.5% |
| O=C(/C=C/c1cccc(F)c1)c1cccc(OCCCCOc2cccc(C(=O)/C=C/c3cccc(F)c3)c2)c1 | 107% | 100% | 101% | 95.9% | 107% | 99.7% | 105% | 110% | 105% | 103% |
| Cc1csc(/N=C(N)/N=C(\N)c2cccs2)n1 | 110% | 95.7% | 102% | 99.5% | 106% | 103% | 113% | 99.1% | 104% | 99.1% |
| Cc1[nH]c(C(=O)Nc2ccc(S(=O)(=O)N3CCCCC3)cc2OCCOCCOCCOCCOCCOCCOCCOCCOCCOc2cc(S(=O)(=O)N3CCCCC3)ccc2NC(=O)c2[nH]c(C)c3c2CCCCC3=O)c2c1C(=O)CCCC2 | 47.3% | 19.2% | 3.69% (active) | 11.6% | 47% | 44.3% | 30.8% | 14.1% | -27% (active) | 14% |
| Cc1csc(/N=C(N)/N=C(\N)c2cccnc2)n1 | 96.8% | 42.4% | 60.7% | 86.9% | 89.7% | 77.2% | 48.4% | 79.5% | 95.5% | 51.6% |
| CC(C)(C)OC(=O)Nc1ccc(-c2cccc(Oc3ccc4nnc(Cl)n4n3)c2)cc1 | 82.7% | 31.2% | 106% | 83.8% | 89.8% | 104% | 84.1% | 92.7% | 87.1% | 65.9% |
| O=C(CSc1nc2ccccc2c(=O)n1-c1ccccc1)N/N=C/c1ccc(Oc2ccc(Br)cc2)cc1 | 38.3% | 62.5% | 54.9% | 50.9% | 62.2% | 84.3% | 83.7% | 68.7% | 93.7% | 56.3% |
| O=C(CSc1nc2ccccc2c(=O)n1-c1ccccc1)Nc1ccc(S(=O)(=O)Nc2nccs2)cc1 | 84.1% | 58.2% | 88.5% | 74.1% | 76.5% | 44.5% | 98.2% | 69% | 62.8% | 78.6% |
| NNc1nnc2nc(Nc3ccccc3)nc(Nc3ccc(S(N)(=O)=O)cc3)n12 | 112% | 101% | 101% | 95.8% | 101% | 107% | 106% | 96.5% | 106% | 108% |
| Cc1c(C(=O)/C=C/c2ccc(Cl)cc2)nnn1-c1ccc2oc(=O)ccc2c1 | 104% | 83.4% | 98.8% | 94% | 86.5% | 102% | 88.9% | 99.5% | 99.9% | 95.6% |
| O=C(Nc1ccc(Cl)c(C(F)(F)F)c1)Nc1ccc2oc(=O)ccc2c1 | 40.5% | 19.1% | 42.6% | 69.3% | 89.2% | 65% | 5.31% (active) | 63.3% | 64.4% | 49.6% |
| Cc1ccc(Nc2nc(SC(C)C)nc(-c3ccccc3)c2C#N)cc1 | 104% | 103% | 75.3% | 82.1% | 84.1% | 82% | 93.9% | 84.3% | 113% | 116% |
| O=C(CCCCCCNC(=O)C(O)(O)C(F)(F)F)Nc1ccc(Cl)cc1 | 17.6% | 14.4% | 9.88% (active) | 36.2% | -23.7% (active) | 22% | 0.336% (active) | 28.6% | 31% | 34.4% |
| COC(=O)[C@@H](Cc1c[nH]c2ccccc12)NC(=O)CCCCOc1cc(O)c2c(=O)cc(-c3ccccc3)oc2c1 | 93.3% | 83.6% | 94.3% | 81.7% | 76.8% | 84.2% | 91.2% | 90.3% | 97.1% | 97.2% |
